# PI5P4K alpha inh: qHTS for Inhibitors of phosphatidylinositol 5-phosphate 4-kinase (PI5P4K); Phosphatidylinositol 5-phosphate 4-kinase type-2 alpha (Homo sapiens), P48426; PI5P4Kalpha enzyme, ADP-Glo luminescence, 60 min; active compounds read low; max response, %; 330,000 compounds, 1.2% hits; active means max response of -50% or lower; inconclusive means between -30% and -50%; inactive means -30% or higher; further: value at the top dose of about 77 µM; on the % scale 0 is the no-effect control and ±100 the full control effect
#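 Luminescence from ADP-Glo served as readout of PI5P4Kalpha activity in a qHTS format. Reaction: enzyme, substrate, compound, ATP at 5 microM final, 60 min at RT.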
# JMJD2A Tudor inh: qHTS Assay for Inhibitors of JMJD2A-Tudor Domain. Lysine-specific demethylase 4A (Homo sapiens), O75164. AlphaScreen JMJD2A-Tudor / H3K4me3 peptide binding. Potency, µM (series often up to 114 µM), for inactives: at the top dose activity change, negative = inhibition, usual class: inhibitors. 390,000 compounds, 4.4% hits. AID 504339, 2011; further: potency means the concentration at half of the fitted maximal effect; on the % scale 0 is the no-effect control and ±100 the full control effect; nearly all actives have a fitted effect of over 50% in size
# Target sequence (O75164 whole entry, looked up, the tested form may be a part): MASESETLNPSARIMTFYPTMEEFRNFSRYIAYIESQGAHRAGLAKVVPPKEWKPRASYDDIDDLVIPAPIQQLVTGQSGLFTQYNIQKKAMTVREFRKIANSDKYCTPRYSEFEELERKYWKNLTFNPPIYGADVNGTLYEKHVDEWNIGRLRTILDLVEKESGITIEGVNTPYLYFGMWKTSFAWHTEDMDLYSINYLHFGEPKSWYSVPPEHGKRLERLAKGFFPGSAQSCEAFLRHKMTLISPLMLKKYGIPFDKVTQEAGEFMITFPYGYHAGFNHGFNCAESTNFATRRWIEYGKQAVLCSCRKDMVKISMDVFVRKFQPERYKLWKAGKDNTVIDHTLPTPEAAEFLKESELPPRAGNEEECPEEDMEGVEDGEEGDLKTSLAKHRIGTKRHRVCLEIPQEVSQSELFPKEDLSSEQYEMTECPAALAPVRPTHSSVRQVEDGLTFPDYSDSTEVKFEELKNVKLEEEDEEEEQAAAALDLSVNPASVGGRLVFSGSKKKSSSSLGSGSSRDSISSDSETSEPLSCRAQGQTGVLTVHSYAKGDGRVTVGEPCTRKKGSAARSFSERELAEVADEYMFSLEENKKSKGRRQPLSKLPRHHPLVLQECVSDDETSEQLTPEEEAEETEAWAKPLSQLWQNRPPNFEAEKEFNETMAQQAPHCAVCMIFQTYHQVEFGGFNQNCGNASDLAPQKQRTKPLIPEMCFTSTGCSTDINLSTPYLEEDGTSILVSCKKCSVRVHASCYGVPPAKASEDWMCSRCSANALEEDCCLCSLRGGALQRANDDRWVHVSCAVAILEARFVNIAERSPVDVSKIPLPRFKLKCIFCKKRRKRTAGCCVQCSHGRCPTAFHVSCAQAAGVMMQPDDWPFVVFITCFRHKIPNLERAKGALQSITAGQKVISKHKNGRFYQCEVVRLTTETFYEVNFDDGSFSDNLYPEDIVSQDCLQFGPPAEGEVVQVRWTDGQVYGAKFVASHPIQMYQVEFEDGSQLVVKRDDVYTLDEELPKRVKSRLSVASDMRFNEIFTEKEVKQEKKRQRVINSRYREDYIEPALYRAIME
# PLK1 PBD inh: qHTS for Inhibitors of PLK1-PDB (polo-like kinase 1 - polo-box domain): Primary Screen; Serine/threonine-protein kinase PLK1 (Homo sapiens), P53350; Plk1 PBD binding of FITC phosphopeptide, fluorescence polarization; Potency, µM, for the others: max response, negative = inhibition, actives largely listed as inhibitors; 360,000 compounds, 2.8% hits; AID 720504, 2013; further: potency means the concentration at half of the fitted maximal effect; series mostly up to about 57 µM; on the % scale 0 is the no-effect control and ±100 the full control effect; nearly all actives have a fitted effect of over 65% in size
# G9a block: qHTS Assay for Inhibitors of Histone Lysine Methyltransferase G9a. Histone-lysine N-methyltransferase EHMT2 (Homo sapiens), Q96KQ7. G9a H3K9 monomethylation, AlphaScreen, 2 h. Potency, µM (top dose mostly 102 µM), without a hit: at the top dose activity, negative = inhibition, hits mostly inhibitors. 350,000 compounds, 8.8% hits; further: potency means the concentration at half of the fitted maximal effect; on the % scale 0 is the no-effect control and ±100 the full control effect; nearly all actives have a fitted effect of over 75% in size
#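 Compounds were preincubated with 20 nM G9a for 15 min, after which biotinylated H3K9 peptide (500 nM) and SAM (20 uM) started a 2 h room-temperature reaction. Monomethylated product was quantified by antibody-based AlphaScreen chemiluminescence.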
# HP1b binding inh: HTS for Inhibitors of HP1-beta Chromodomain Interactions with Methylated Histone Tails; Chromobox protein homolog 1 (Homo sapiens), P83916; AlphaScreen HP1-beta / biotin-H3K9me3 peptide binding; Potency, µM (titrated, usually from 114 µM), for the others: top-dose activity change, negative = inhibition, actives largely listed as inhibitors; 390,000 compounds, 0.56% hits; AID 540317, 2011; further: potency means the concentration at half of the fitted maximal effect; nearly all actives have a fitted effect of over 70% in size
#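 Compound inhibition of the preformed complex between 50 nM HP1-beta and 50 nM biotinylated H3K9me3 peptide was read by AlphaScreen. Buffer was PBS pH 7.4 with 0.01% Tween-20. Incubations ran 30 min at room temperature, with 10 ug/mL donor/acceptor beads.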
# BAZ2B block: qHTS Assay for Inhibitors of BAZ2B. Bromodomain adjacent to zinc finger domain protein 2B (Homo sapiens), Q9UIF8. AlphaScreen BAZ2B-H3K14Ac peptide displacement. Potency, µM (series often up to 114 µM), without a hit: top-dose activity change, negative = inhibition, usual class: inhibitors. 360,000 compounds, 4.4% hits; further: potency means the concentration at half of the fitted maximal effect; on the % scale 0 is the no-effect control and ±100 the full control effect; nearly all actives have a fitted effect of over 60% in size
#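 Protein-peptide AlphaScreen: BAZ2B 50 nM, b-H3K14Ac 50 nM, 1x PBS pH 7.4 + 0.01% Tween-20. Preincubation 30 min RT; cpd 30 min RT (top 110 uM); beads 20 min RT, light-protected.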
# The depositor's hits bear a star; ? = inconclusive; . = no result given; [ ] = dose if it differs, or a comment. Shown are actives, neighbours in structure and some others; about 12% of the full set was active somewhere. Unless noted, the call rests on the fitted dose curve; in most records, active means well fitted curve in the direction sought with a large enough effect; inconclusive means small, poorly fitted or top-dose-only effect, or another doubt; inactive means no such curve, though single readings can be large; an effect the other way counts as inactive or inconclusive.
SMILES,PI5P4K alpha inh,JMJD2A Tudor inh,PLK1 PBD inh,G9a block,HP1b binding inh,BAZ2B block
COc1ccc(N=C2NC(=O)/C(=C\C=C\c3ccco3)S2)cc1,-81*,20µM*,21µM*,7.1µM*,22µM*,28µM*
Cc1c(CCO)c(=O)n2c([nH]c3ccccc32)c1C#N,-3,-4%,5%,-8%,38%,-11%
COc1ccc(/C=C2\SC(=S)N(CCC(=O)N3CCOCC3)C2=O)cc1,20,-13%,3%,43%[12.7 µM],4%,14%
O=C1C(=O)N(Cc2ccccc2)C(=O)N1CCN1C(=O)c2ccccc2C1=O,-1,4%,2%,2%,45%,-17%
Cc1ccccc1-n1ccnc1SCC(=O)Nc1cccc(S(=O)(=O)NC2=NCCC2)c1,-5,-17%,-13%,.,2%,.
O=C1C(=O)N(c2ccccn2)C(c2cccc([N+](=O)[O-])c2)/C1=C(/O)c1ccc(Br)cc1 (configuration not stated),-2,-15%,-6%,22%[0.501 µM],25%,-26%
c1ccc(Nc2nc(CSc3ncn[nH]3)cs2)cc1,-8,3%[57.1 µM],-14%,22µM*,14%,-28%
O=c1oc2ccccc2c2oc3cc(O)c(O)cc3c12,-64*,7.9µM*,-24%,.,?,40µM*
COc1ccc(-n2c(C)c([N+](=O)[O-])c3ccc(O)c(CN4CCCCC4)c32)cc1,-2,?,-19%,25µM*,?,?
CCc1ccc2[nH]c(O)c(N=NC3=NC(=O)CS3)c2c1,-21,-4%[11.4 µM],-24%,?,-11%,40µM*
Cc1ccc(C(=O)OCC(=O)NC(=O)c2cccn2C)cc1,.,5%,-6%,-45%,22%,7%
CCCn1c(NC(=O)c2ccc(C)cc2)nc2ccccc21,-3,-18%[11.4 µM],27µM*,3%[12.7 µM],-4%,-2%
CC(=O)c1cc(-c2ccccc2)n(CCC(=O)NC2CCCC2)c1C,-5,-18%,-4%,3%,6%,50µM*
COc1ccc(NC(=O)COC(=O)c2cccc(S(=O)(=O)N(C)C)c2)cc1,5,-11%,1%,10%,30%,-13%
Nc1nc(SCC(=O)N2N=C3/C(=C\c4ccco4)CCCC3C2c2ccco2)n[nH]1 (configuration not stated),?,?,-7%,.,-10%,.
COCc1nnc(NC(=O)c2ccc(S(=O)(=O)N(C)C3CCCCC3)cc2)o1,-11,79µM*,-4%,?,33%,?
Nc1nnc(Cc2c[nH]c3ccccc23)s1,-12,-22%,-10%,45µM*,18%,-6%
Cc1ccc(CCNC(=O)CNS(=O)(=O)c2ccc3nc(C)sc3c2)cc1,0,-7%,-15%,.,64%,-2%
O=c1[nH]c(-c2ccccc2)nc(CN2CCCCC2)c1O,-6,?,-10%,.,?,.
Cc1c(Cl)cnc(NC(=O)COC(=O)c2cc3c(s2)CCC(C)C3)c1Cl (configuration not stated),-26,-18%,-10%,35µM*,10%,3%
Cc1ccc(OCC(=O)NCCO)c(Br)c1,-8,-14%,-5%,-32%,21%,4%
